The values below come from PubChem BioAssay (NCI).

This is part of a sample that, as a whole, favours compounds with a hit. Of some 83,000 tested, about 20% had one in any assay.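 Plates (96-well) were seeded with cells, treated with compound at one concentration, and incubated for 48 hours before percent growth was determined.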 A number with no mark means an inactive call. Calls of active or inactive are those of the source. The calls were made as follows: active = growth percent below 10; inactive = the rest.

The assay concerns HL-60(TB) leukemia. Nature of the assay: NCI-60 one-dose screen, 48 h (100 = growth as untreated, 0 = no growth, -100 = all killed). To be noted: 10 µM unless noted.
With `c1ccc(-c2nc3sc(C(c4ccccc4)c4ccccc4)nn3c2-c2ccccc2)cc1`, the growth is 112%.
With `Nc1nc(-c2cccnc2)nc2c1sc(=S)n2-c1ccccc1`, the growth was 99.3%.
In the case of `CCOC(=O)CNC(=O)Sc1ccc(C(C)(C)C)cc1`, the growth is 64.4%.
Consider `COc1cc(-c2ccc(-c3ccc(C(=N)N)cc3)s2)cc(OC)c1OC`, for which the growth is 3.15% (active).
In the case of `Nc1ccc(C(OC(=O)c2cc3ccccc3c(Cc3c(O)c(C(=O)OC(c4ccc(N)cc4)(c4ccc(N)cc4)c4ccc(N)cc4)cc4ccccc34)c2O)(c2ccc(N)cc2)c2ccc(N)cc2)cc1`, the growth is 4.23% (active).
For the compound `O=C1CCC(c2c(O)cc(O)c3c(=O)c(O)c(-c4ccc(O)c(O)c4)oc23)N1` (configuration not stated), the growth was 87%.
In the case of `COc1ccc(NC(=O)c2ccc(Nc3ncnc4[nH]c(C)c(C)c34)cc2)cc1`, the growth was 89.1%.
Turning to `CC(=O)Nc1ccccc1-c1n[nH]c(=O)[nH]c1=O`, the growth is 109%.
`O=C(/C=C/C12c3ccccc3C(c3ccccc31)C1C(=O)NC(=O)C12)c1ccc(Cl)cc1Cl` (configuration not stated): the growth is -8.27% (active).
On to `CC(O)C(N)=O` (configuration not stated), for which the growth is 117%.
`CC(=O)O[C@H]1C(=O)[C@@]2(C)[C@H]([C@H](OC(=O)c3ccccc3)[C@]3(O)C[C@H](OC(=O)[C@H](OC(=O)CCC(=O)OC4CCC(S/N=C(N)/N=C(\N)N(C)C)CC4)[C@@H](NC(=O)c4ccccc4)c4ccccc4)C(C)=C1C3(C)C)[C@]1(OC(C)=O)CO[C@@H]1C[C@@H]2O` (some centres not stated): the growth is 7.49% (active).
For the compound `COc1ccccc1N1C(=O)/C(=C/C2=Cc3ccccc3OC2)SC1=S`, the growth was 92.9%.
